AMA1-RON2 inh = qHTS for Inhibitors of AMA1-RON; Towards Development of Antimalarial Drug Lead: Primary Screen | AlphaScreen AMA1-biotinylated RON2 peptide binding | Plasmodium falciparum AMA1 (3D7) - RON2 peptide interaction | AID 720542, 2013 | 360,000 compounds, 0.2% hits | Potency, µM (top dose mostly 58.2 µM), hits mostly inhibitors; note: nearly all actives have a fitted effect of over 45% in size
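AMA1 (3D7) with his tag at 25 nM final met compounds first, then biotinylated RON2 peptide at 25 nM; detection used donor plus acceptor beads, 10 µg/mL apiece, read by AlphaScreen after 30 min at room temperature.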
Pf growth 96h = Primary qHTS for delayed death inhibitors of the malarial parasite plastid, 96 hour incubation | 320,000 compounds, 6.9% hits | Potency, µM (series often up to 28.7 µM), hits mostly inhibitors | P. falciparum luciferase reporter growth, 96 h
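Plates of compound plus infected erythrocytes (2% hematocrit, 0.05% parasitemia final) incubate 96 hours, 37 C, 5% CO2. Detection reagent added; reduced luminescence from the parasites' luciferase reporter flags inhibition.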
Pf growth 48h = Primary qHTS for delayed death inhibitors of the malarial parasite plastid, 48 hour incubation | P. falciparum luciferase growth in erythrocytes, 48 h | Potency, µM (doses to about 28.7 µM), hits mostly inhibitors | 310,000 compounds, 5.9% hits | AID 504832, 2011
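First compound was added to culture medium, then infected red cells at 0.1% parasitemia and 2% hematocrit (final). After incubation at 37 C under 5% CO2, luciferase detection reagent was dispensed and light output recorded.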
Cycloheximide cs = Cycloheximide Counterscreen for Small Molecule Inhibitors of Shiga Toxin; max response, %; 300,000 compounds, 12% hits; cell reporter, cycloheximide protein synthesis inhibition counterscreen; in the data active = max response mostly above about 13%, no sharp cut-off; inactive = mostly below about 14%; note: read at 38.3 µM for the half of the compounds with a filed dose
Shiga inhibitor = A qHTS for Small Molecule Inhibitors of Shiga Toxin; 290,000 compounds, 9.2% hits; Vero cells, Shiga toxin protein synthesis inhibition reporter; inhibition, % at 38.7 µM; in the data active = inhibition mostly above about 28%, no sharp cut-off; inactive = mostly below about 43%
HCV inhibitor = qHTS Assay for Inhibitors of Hepatitis C Virus (HCV); Huh7.5.1 HCVcc-Cre infection, luciferase reporter, 44 h; Potency, µM (series often up to 41.8 µM), usual class: inhibitors; 340,000 compounds, 3.4% hits
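Compounds are dispensed onto cells plated 4 h earlier at 1,000 per well, with HCVcc-Cre virus (about 0.5 moi) added next. Following 44 h of culture, luminescent signal is measured for 15 sec after 15 min with substrate at room temperature.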
Each line names hits and unclear results; the compound was inactive in the other large screens. Compounds with a hit are over-represented: about 21% of the library has one in this group of screens. Unless noted, calls come from the whole dose curve; as a rule, active = well fitted curve in the direction sought with a large enough effect; inconclusive = small, poorly fitted or top-dose-only effect, or another doubt; inactive = no such curve, though single readings can be large; an effect the other way counts as inactive or inconclusive.

O=C(c1ccc2c(c1)N(Cc1ccc(F)cc1)CCS2)N1CCOCC1	Pf growth 96h 10µM
CN1C(=O)N(C)C(=O)C2(Cc3cc(NC(=O)c4ccccc4)ccc3N3CCCC32)C1=O (stereo unspecified)	Pf growth 96h 10µM, Pf growth 48h 9.3µM
O=c1c2ccccc2nnn1Cc1ccc(Br)cc1	none
CCCCCC(=O)Nc1cccc(C2=NOC3(C2)C[C@@H](C(N)=O)N(C(=O)c2ccc(Cl)cc2)C3)c1 (stereo partly specified)	Pf growth 96h inconclusive, Pf growth 48h inconclusive
Cc1cc(C)c2cc(C#N)c(NCCNC(=O)c3ccncc3)nc2c1	none (no result: Pf growth 96h, Pf growth 48h, Cycloheximide cs, Shiga inhibitor, HCV inhibitor)
CC(C)C(=O)N1CCC1(C)C(=O)Nc1ccc(-n2cncn2)cc1 (stereo unspecified)	none (no result: Pf growth 96h, Pf growth 48h, Cycloheximide cs, Shiga inhibitor, HCV inhibitor)
COC(=O)c1ccc(/C=C2\Oc3ccccc3NC2=O)cc1	Pf growth 96h inconclusive, Cycloheximide cs 15
COc1ccc(C(=O)N2CCCC(N3CCN(c4ccccc4OC)CC3)C2)c(OC)n1 (stereo unspecified)	none
C=CCc1c(C)nc(SC)nc1Nc1ccc(C)cc1	HCV inhibitor 10µM (no result: Pf growth 96h)
Cc1ccc(NC(=O)Nc2ncnc3nc[nH]c23)cc1	Cycloheximide cs 22, Shiga inhibitor 41
CSc1ccc(CNC(=O)C2(C)CCN2C(C)C)cc1 (stereo unspecified)	none (no result: Pf growth 96h, Pf growth 48h, Cycloheximide cs, Shiga inhibitor, HCV inhibitor)
CCOc1ccc(NCc2nnc(SCC(=O)Nc3cc(C)on3)n2-c2ccccc2OC)cc1	Pf growth 48h inconclusive, HCV inhibitor inconclusive
Cc1ccc(Nc2nc(CSc3nnc(-c4ccc(F)cc4)n3C)cs2)cc1	Cycloheximide cs 32, Shiga inhibitor 123, HCV inhibitor inconclusive
Nc1cc(Cl)ccc1N1CCCC1	Pf growth 96h inconclusive, Pf growth 48h 2.1µM
O=C(NCC(=O)N(c1ccc2c(c1)OCCO2)C(C(=O)NC1CCCC1)c1ccco1)c1ccco1 (stereo unspecified)	Pf growth 96h 0.83µM, Pf growth 48h inconclusive
Cc1ccc(N(C)C(=O)c2ccc(CNc3c(N4CCC(C)CC4)c(=O)c3=O)cc2)cc1	Pf growth 96h inconclusive, Pf growth 48h 9.3µM
CC(=O)Nc1ccc2c(c1)C(C)(C)C(C)N2C (stereo unspecified)	Pf growth 96h 10µM
CC1(C)Oc2ccc(C(=O)NC3CCCCC3)cc2N(CC#N)C1=O	Pf growth 96h inconclusive, Pf growth 48h inconclusive
Cc1ccc(C)n1-n1cnc2sc(-c3ccccc3)cc2c1=O	AMA1-RON2 inh inconclusive, Pf growth 48h inconclusive, Cycloheximide cs 14, HCV inhibitor 22µM
CC1(C(=O)NCCC#N)CCN1C(=O)CC(c1ccccc1)c1ccccc1 (stereo unspecified)	none (no result: Pf growth 96h, Pf growth 48h, Cycloheximide cs, Shiga inhibitor, HCV inhibitor)
Cn1c(CCNC(=O)c2ccccc2)nc2cc(NC(=O)c3ccco3)ccc21	none (no result: Pf growth 96h)
COC(=O)c1ccc(C(=O)Nc2ccc3c(c2)C(=O)NC3=O)cc1	none
Cc1ccc(N=Cc2sc(O)c3ccccc23)cc1	Cycloheximide cs 33, Shiga inhibitor 80, HCV inhibitor inconclusive
CN(C)C(=O)c1cccc(-c2cccc3nccn23)c1	none (no result: Pf growth 96h, Pf growth 48h, Cycloheximide cs, Shiga inhibitor, HCV inhibitor)
CCOC(=O)c1c(NC(=O)C(C)OC(=O)C2=COCCO2)sc2c1CCCC2 (stereo unspecified)	Pf growth 96h inconclusive, Pf growth 48h inconclusive, HCV inhibitor 13µM (no result: Cycloheximide cs, Shiga inhibitor)
N#Cc1cnc(Nc2ccc(F)cc2)nc1N	Cycloheximide cs 24
O=C(CC1NCCc2ccccc21)Nc1ccccc1Cl (stereo unspecified)	Cycloheximide cs 26
Brc1ccc(-c2noc(COc3ccc4ccccc4c3)n2)o1	Pf growth 96h inconclusive (no result: Pf growth 48h)
CC(C)(C)NC(=O)CSc1nnc(-c2ccccc2)c(-c2ccccc2)n1	none
COc1cccc(-n2c(Cc3cc(=O)[nH]c(=O)[nH]3)nnc2SCC(=O)NC2CCCCC2)c1	Pf growth 96h inconclusive (no result: Pf growth 48h)
CCOC(=O)CNC(=O)CSc1nc2sc(C)c(C)c2c(=O)n1C	Pf growth 96h inconclusive, HCV inhibitor inconclusive
CCn1c(NCc2cc(Br)ccc2NS(=O)(=O)c2ccc(C)cc2)nc2ccccc21	Pf growth 96h 4.7µM, Pf growth 48h inconclusive, HCV inhibitor 10µM
Oc1ccc(CC2CC3CCN2CC3)cc1O (stereo unspecified)	none
